{"source": "the supplement of paper PMC9262897", "about": "“Low-cost anti-mycobacterial drug discovery using engineered E. coli” (Nature Communications, 2022)", "note": "Counter-ions that a name gives are not always drawn. ± gives the standard deviation of the averaged measurements."}
{"system": "E. coli TESEC Mtb Asd", "assay": "growth (OD600 after 10 h); higher = more growth (less inhibition)", "conditions": "arabinose induction (level): High; compound 0.1 mM; raw OD600 reference: median of DMSO wells 0.331, cell-free background 0.041", "method": "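TESEC E. coli strains in which the native enzyme is deleted and replaced by arabinose-inducible Mtb Asd, DapB, CysH or TrpD, each grown in its selective medium. Strains were screened against the Prestwick library at 0.1 mM and 1% DMSO in 384-well format at low and high arabinose induction. Growth is read as OD600 after 10 h in triplicate.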"}
{"molecule": "Cc1onc(-c2c(F)cccc2Cl)c1C(=O)N[C@@H]1C(=O)N2[C@@H]1SC(C)(C)[C@@H]2C(=O)O", "note": "[Flucloxacillin sodium]", "growth": "0.265 ± 0.056"}
{"molecule": "CN(C/C=C/c1ccccc1)Cc1cccc2ccccc12", "note": "[Naftifine hydrochloride]", "growth": "0.269 ± 0.035"}
{"molecule": "COc1ccccc1Oc1c(NS(=O)(=O)c2ccc(C(C)(C)C)cc2)nc(-c2ncccn2)nc1OCCO", "note": "[Bosentan]", "growth": "0.253 ± 0.045"}
{"molecule": "O=C(O)CCC(=O)Nc1ccc(S(=O)(=O)Nc2nccs2)cc1", "note": "[Succinylsulfathiazole]", "growth": "0.447 ± 0.027"}
{"molecule": "NC(=O)OCC(O)COc1ccc(Cl)cc1", "note": "(configuration not stated) [Chlorphensin carbamate]", "growth": "0.364 ± 0.046"}
{"molecule": "C(=C\\c1ccccc1)/CN1CCN(C(c2ccccc2)c2ccccc2)CC1", "note": "[Cinnarizine]", "growth": "0.277 ± 0.079"}
{"molecule": "Cc1ccccc1OCC(O)CO", "note": "(configuration not stated) [Mephenesin]", "growth": "0.416 ± 0.023"}
{"molecule": "O=C(O)CN(CCN(CC(=O)O)CC(=O)O)CCN(CC(=O)O)CC(=O)O", "note": "[Pentetic acid]", "growth": "0.115 ± 0.02"}
{"molecule": "CC(=O)OCC(=O)[C@@]1(OC(C)=O)[C@@H](C)C[C@H]2[C@@H]3C[C@H](F)C4=CC(=O)C=C[C@]4(C)[C@@]3(F)[C@@H](O)C[C@@]21C", "note": "[Diflorasone Diacetate]", "growth": "0.263 ± 0.03"}
{"molecule": "O=C1C(CC[S+]([O-])c2ccccc2)C(=O)N(c2ccccc2)N1c1ccccc1", "note": "(configuration not stated) [Sulfinpyrazone]", "growth": "0.26 ± 0.063"}
{"molecule": "O=C(CCNNC(=O)c1ccncc1)NCc1ccccc1", "note": "[Nialamide]", "growth": "0.237 ± 0.041"}
{"molecule": "C[N+]1(C)CCC(=C(c2ccccc2)c2ccccc2)CC1", "note": "[Diphemanil methylsulfate]", "growth": "0.203 ± 0.027"}
